Data published in PubChem BioAssay AID686979 (National Center for Advancing Translational Sciences (NCATS), 2013).
Screen size: about 420,000 compounds; about 50,000 (12%) were called active. Roughly 26% stayed inconclusive and do not appear here. The call rests on the fitted dose curve; in most records, active means well fitted inhibition curve with a large enough effect; inconclusive means small, poorly fitted or top-dose-only effect; inactive means flat fitted curve, though single readings scatter. Only a selection was taken, and actives are over-represented in it overall.

Assay: qHTS for Inhibitors of human tyrosyl-DNA phosphodiesterase 1 (TDP1): qHTS in cells in presence of CPT; further: nearly all actives have a fitted effect of over 55% in size
Conditions: chicken DT40 Tdp1-/-;hTDP1 cells + 20 nM CPT, ATP luminescence, 48 h; series mostly up to 46.2 µM; activity change, negative = growth inhibition: at the top concentration
Procedure, shortened: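 Chicken DT40 Tdp1-/- cells complemented with human TDP1, 400 cells/well, exposed to compounds plus 20 nM camptothecin for at least 48 h at 37 C; viability read as ATP content by CellTiter-Glo luminescence.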
On the % scale 0 is the no-effect control and ±100 the full control effect; potency means the concentration at half of the fitted maximal effect.

| Structure (SMILES) | activity change, negative = growth inhibition | Potency |
| --- | --- | --- |
| CCOC(=O)c1cc(S(=O)(=O)NCCc2ccc(OC)c(OC)c2)cn1C | 0.651% (inactive) |  |
| O=C(/C=C/[C@H]1O[C@@H](n2cnc3c(NC(=O)c4ccccc4)ncnc32)[C@H](O)[C@@H]1O)NCc1ccccc1 | -25.5% (inactive) |  |
| CC1CCCN(c2csc3ccc(F)cc3c2=O)C1 (stereo unspecified) | -4.58% (inactive) |  |
| c1ccc2c(NC3C4CC5CC(C4)CC3C5)nc(N3CCOCC3)nc2c1 (stereo unspecified) |  | 10.3 µM (active) |
| COC(=O)C1=C(C)Nc2ncnn2C1c1cccnc1 (stereo unspecified) | -0.87% (inactive) |  |
| Cc1cc(C)n(CCNCc2c(C(=O)N3C[C@@H](C)O[C@@H](C)C3)nc3ccc(Cl)cn23)n1 | 7.87% (inactive) |  |
| Cc1ccc2nc(S(=O)(=O)O)[nH]c2c1 | -1.52% (inactive) |  |
| CN1CN(C)c2ccc([N+](=O)[O-])c3cccc1c23 | 0.252% (inactive) |  |
| CC(Sc1nc2cc(Cl)ccc2s1)C(=O)Nc1ccc2c(c1)OCO2 (stereo unspecified) | 5.21% (inactive) |  |
| COc1cc(OC)cc(C2=Cc3ccccc3C(CC(=O)c3ccco3)N2c2ccc(-c3cnc(OC)nc3)cc2)c1 (stereo unspecified) | -28.8% (inactive) |  |
| CCC(C)N(C(=O)COC(=O)C1C(C(=O)OC)=C(C)NC(C)=C1C(=O)OC)C1CCS(=O)(=O)C1 (stereo unspecified) | 0.101% (inactive) |  |
| N#Cc1c(-c2ccccc2)nc(SCc2ccc([N+](=O)[O-])cc2)[nH]c1=O | -20% (inactive) |  |
| Cc1[nH]c2ccccc2c1/C=C(/C#N)C(=O)NC(C)C | -5.2% (inactive) |  |
| Cc1cc(C)nc(SCC(=O)N(C)C)n1 | 0.938% (inactive) |  |
| COCCCNc1nc2c(-c3cccc(C(F)(F)F)c3)nnn2c2ccccc12 | -12% (inactive) |  |
| Cc1ccc(C(=O)N2CC(=O)Nc3ccccc32)o1 | -0.865% (inactive) |  |
| FC(F)(F)c1cc(Nc2nc3ccccc3c3nncn23)ccc1Cl |  | 23.1 µM (active) |
| CCC(=O)N1CCc2cc(Br)cc(S(=O)(=O)NCc3ccc(Cl)cc3)c21 | 2.83% (inactive) |  |
| Cc1cc2cc(CNC(=O)c3ccc(S(=O)(=O)N4CCOCC4)cc3)ccc2[nH]1 | -2.39% (inactive) |  |
| CC(C)CNC(=O)CC(c1ccccc1)c1c(O)ccc2ccccc12 (stereo unspecified) | -19% (inactive) |  |
| CCN1N=C(c2ccccc2)CCC1=O | 0.136% (inactive) |  |
| Cc1cc(-c2ccc(/C=N/n3cnnc3)o2)c([N+](=O)[O-])cc1C | -3.41% (inactive) |  |
| O=C1OC(Oc2ccc(Br)cc2)(c2ccccc2)c2ccccc21 (stereo unspecified) | -0.929% (inactive) |  |
| Cc1ccc(CN2CCC(CNC(=O)c3cnn(-c4ccccc4Cl)c3C3CCN(C(=O)OC(C)(C)C)CC3)CC2)cc1 |  | 5.8 µM (active) |
| CCn1c(SCc2cccc(C(=O)O)c2)nnc1-c1ccc(Cl)cc1 | 4.66% (inactive) |  |
| CCCc1nc(-c2cc3cc(C)ccc3[nH]c2=O)no1 | -11.1% (inactive) |  |

| Structure (SMILES) | activity change, negative = growth inhibition | Potency |
| --- | --- | --- |
| Cn1c(=O)cc(OCC(=O)N2CCN(c3ccccc3F)CC2)c2ccccc21 | -0.224% (inactive) |  |
| COc1ccc2oc(=O)c(C(=O)N3CCN(c4ccccc4F)CC3)cc2c1 | -26.6% (inactive) |  |
| Cc1ccc(NC(=O)Nc2sc3nc4n(c(=O)c3c2C)CCC(C)CC4)c(Cl)c1 (stereo unspecified) |  | 11.6 µM (active) |
| COc1cc(OC)c(C(=O)N2CCCC2)cc1OC | 22.1% (inactive) |  |
| COc1ccc(S(=O)(=O)Nc2ccc(O)c(Sc3nc4ccccc4s3)c2)cc1 | -15.5% (inactive) |  |
| OC(c1ccc(Cl)c(F)c1)c1ncc(-c2ccccc2Cl)[nH]1 (stereo unspecified) | -20.4% (inactive) |  |
| Cc1cc(-c2n[nH]c(=S)n2/N=C/C(Br)=C/c2ccccc2)n[nH]1 |  | 1.64 µM (active) |
| CCOC(=O)c1ccccc1N1C(=O)C2Sc3[nH]c(=O)sc3C(/C=C/c3ccccc3)C2C1=O (stereo unspecified) |  | 18.4 µM (active) |
| Cc1ccnc(NC(=O)CCCOc2ccccc2)c1 | 2.35% (inactive) |  |
| CC1OC(OCC2OC(Oc3c(-c4ccc(O)c(O)c4)oc4cc(O)cc(O)c4c3=O)C(O)C(O)C2O)[C@@H](O)C(O)C1O (stereo partly specified) | 17.3% (inactive) |  |
| COCOCCn1cc(CN2CCS(=O)(=O)N(Cc3ccc(-c4ccc(OC)cc4)cc3)C(CC(C)C)C2=O)nn1 (stereo unspecified) |  | 16.4 µM (active) |
| Cc1cc(/C=N/n2cnnc2)c(C)n1-c1cccc(C(=O)O)c1 | -0.903% (inactive) |  |
| CCOC(=O)C1CCN(c2c(Nc3cc(C)cc(C)c3)c(=O)c2=O)CC1 |  | 14.6 µM (active) |
| O=C(c1cccs1)N1CCN(Cc2ccc3c(c2)OCO3)CC1 | -18.3% (inactive) |  |
| COc1ccc(CCn2c3c(c(=O)[nH]c2=S)CN(C(C)C)CN3)cc1OC | -13% (inactive) |  |
| COc1ccc2c(c1)SC(C)CC2=O (stereo unspecified) | -1.56% (inactive) |  |
| CCOC(=O)c1ccc(NC(=O)Cn2cc(S(=O)(=O)Cc3ccccc3F)c3ccccc32)cc1 | -26.9% (inactive) |  |
| O=C(NCc1cccnc1)c1cccc(-c2cc3ccccc3oc2=O)c1 | 6.42% (inactive) |  |
| CN(CCc1ccccc1)C(=O)c1cccc(NC(=O)Cc2cccc(NC(=O)C3CCCN(C(=O)C4CCC4)C3)c2)c1 (stereo unspecified) |  | 18.4 µM (active) |
| COc1ccc(CNC(=O)c2cc3c(=O)[nH]c4ccc(C)cc4c3s2)c(OC)c1 |  | 16.4 µM (active) |
| O=C1C=CN2CCCC2CC1 (stereo unspecified) |  | 16.4 µM (active) |
| COc1ccc(C(=O)Nc2ccc(N3CCC(C)CC3)cc2)cc1Br | 8.77% (inactive) |  |
| CCOC(=O)c1ccc2c(c1)nc(C)n2CC | -27.8% (inactive) |  |
| CCN(CCCNC(=O)CSc1cc(=O)n(C)c2cc(Cl)ccc12)Cc1ccccc1 | -4.12% (inactive) |  |
| CSc1ncnc2c1ncn2CCCNCC1CCCCC1 | -26.5% (inactive) |  |
